# Assay outcomes from PubChem.
# Compounds with a hit are over-represented: about 19% of the library has one in this group of screens.
# ELG1 repair inh = ELG1-dependent DNA repair inhibition; HEK293T ELG1-luciferase reporter, luminescence, 16 h; DNA damage induced by 5-fluorouridine; Potency, µM (titrated, usually from 46.1 µM), most hits filed as inhibitors; actives 2.3% (n = 330,000); further: nearly all actives have a fitted effect of over 55% in size
#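 In this reporter screen, reduction of luminescence relative to DMSO vehicle indicated activity. Compounds and 5-fluorouridine were added together to 2,000 cells per well, incubated for 16 hr at 37 °C, then developed with ONE-Glo.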
# HT1080NT lethal = kills 2HG-producing HT-1080-NT fibrosarcoma cells | actives 1.6% (n = 360,000) | Potency, µM (highest dose often 46.1 µM), actives largely listed as cytotoxic | HT-1080-NT fibrosarcoma viability, CellTiter-Glo ATP luminescence, 48 h;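 further: NT is the 2HG producing partner of a matched IDH1 knockdown line; nearly all actives have a fitted effect of over 55% in size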
#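 HT-1080-NT; 750 cells/well; 5% FBS RPMI; 48 h compound, 37 degrees C; CellTiter-Glo luminescence; curve fitting and curve-class assignment.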
# HT1080 IDH1KD tx = kills HT-1080 cells with IDH1 knockdown | Potency, µM (titrated, usually from 46.1 µM), usual class: cytotoxic | actives 2% (n = 360,000) | HT-1080 IDH1 knockdown viability, ATP luminescence, 48 h
#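 CellTiter-Glo luminescence after 48 h compound exposure at 37 degrees C of IDH1-knockdown HT-1080 cells in 5% FBS RPMI. %Activity scaled between DMSO wells and cell-free media wells, with curves fitted and assigned curve classes.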
# IL-1B inflam inh = blocks inflammasome-driven IL-1 beta release | activity change, % at 57.5 µM | AID 743279 | actives 4.7% (n = 360,000) | THP-1 LPS/ATP IL-1B secretion, AlphaLISA, 16 h; hits give low values; in the data active means activity change below about -50%; inconclusive means mostly about -30% to -49%
#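 Secreted IL-1B measured by AlphaLISA bead assay after 16 h compound exposure of THP-1 cells; compounds (final up to 57.5 uM) added 1 h before LPS (250 ng/mL) and ATP (1.25 mM) stimulation; lower signal means less secretion.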
# DT40 TDP1 no CPT = qHTS for Inhibitors of human tyrosyl-DNA phosphodiesterase 1 (TDP1): qHTS in cells in absence of CPT; DT40 Tdp1-/- hTDP1 cells, no CPT, ATP luminescence, 48 h; Potency, µM (highest dose often 46.2 µM), actives largely listed as inhibitors; AID 686978, 2013; actives 15% (n = 420,000); further: nearly all actives have a fitted effect of over 55% in size
#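 A cellular qHTS used chicken DT40 cells lacking endogenous Tdp1 but carrying stably transfected human TDP1. Compounds were applied without camptothecin, and cell growth kinetics were judged by ATP-dependent luminescence after ≥48 hr.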
# TDP1 cell CPT = DT40-hTDP1 cell growth loss with CPT; Potency, µM (top dose mostly 46.2 µM), hits mostly inhibitors; actives 12% (n = 420,000); chicken DT40 Tdp1-/-;hTDP1 cells + 20 nM CPT, ATP luminescence, 48 h; further: nearly all actives have a fitted effect of over 55% in size
#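 Chicken DT40 Tdp1-/- cells complemented with human TDP1, 400 cells/well, exposed to compounds plus 20 nM camptothecin for at least 48 h at 37 C; viability read as ATP content by CellTiter-Glo luminescence.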
# A number is an active result; n = inactive; u = inconclusive; x = not tested or not shown; ! = not active in a repeat; [ ] = remark or other dose. Unless noted, the call rests on the fitted dose curve; in most records, active means well fitted curve in the direction sought with a large enough effect; inconclusive means small, poorly fitted or top-dose-only effect, or another doubt; inactive means no such curve, though single readings can be large; an effect the other way counts as inactive or inconclusive.
SMILES,ELG1 repair inh,HT1080NT lethal,HT1080 IDH1KD tx,IL-1B inflam inh,DT40 TDP1 no CPT,TDP1 cell CPT
CC(=O)Oc1ccccc1N(C(C)=O)S(=O)(=O)c1ccc2ccccc2c1,n,n,n,n,n,n
Cn1nccc1C(=O)N1CCOCC1,n,n,n,n,n,n
Cc1ccc2c(c1)C(=O)C(=O)N2CCOc1ccccc1,n,7.3µM,21µM,n,0.73µM,0.58µM
CC1CN(C)C(C)c2c1oc1ccc(N)cc21 (stereo not given),n,n,n,n,10.3µM,u
O=C(/C=C/c1ccco1)c1ccccc1O,u,n,n,n,n,n
COc1ccc(OC)c(C(=O)CSc2ncc3c(n2)-c2ccccc2N(Cc2ccccc2C)S3(=O)=O)c1,x,x,x,x,u,18µM
CCc1nnc(NC(=O)c2sc3nc4c(cc3c2N)CCCCCC4)s1,u,u,u,-72.0,u,n
CN(Cc1c(F)cccc1Cl)C(=O)c1cccc(S(=O)(=O)N2CCN(Cc3ccccc3)CC2)c1,x,n,n,n,u,21µM
CCN(CC)CCOC(=O)c1ccc(N/C=C(/C#N)c2nc(-c3ccc(OC)cc3)cs2)cc1,n,n,n,n,4.61µM,4.11µM
COc1ccc(CCNC(=O)CN(c2cc(OC)ccc2OC)S(=O)(=O)c2ccccc2)cc1,n,n,n,n,u,u
S=C(Nc1cccc2ccccc12)Nc1cccc2ccccc12,x,n,n,n,u,u
CC(C)(C)c1ccc(-n2ncc3c2CCCC3NC(=O)CCC2=NNC(=O)CC2)cc1 (stereo not given),x,n,n,n,3.3µM,9.2µM
C=CS(=O)(=O)N(Cc1ccccc1Br)[C@H](CO)Cc1ccccc1,x,u,u,-108.2,7.08µM,7.94µM
CCN(Cc1cc2ccccc2[nH]c1=O)S(=O)(=O)c1ccccc1,u,n,n,n,n,n
Cc1ccc(C)c(CNc2ccc(S(=O)(=O)N3CCCCC3)cc2)c1,u,n,n,n,21µM,15µM
COc1ccc(OCCN2CCC(C(=O)NC(c3ccc(F)cc3)c3ncccc3C)CC2)cc1 (stereo not given),x,u,u,n,16.4µM,u
COc1ccc2[nH]cc(CCNc3ncncc3-c3ccccc3OC)c2c1,x,x,x,x,u,n
Cc1sc(NC(=O)c2ccco2)c(CN2CCN(c3ccccc3)CC2)c1C,u,n,n,n,10.3µM,14.6µM
Cc1cccc(-c2noc(CCCC(=O)NCc3ccco3)n2)c1,x,x,x,x,16.4µM,14.6µM
COc1cccc(NC(=O)COc2ncnc3sc(C)c(C)c23)c1,n,n,n,n,n,n
Cc1cccc(C)c1NC(=O)CSc1ncc2c(n1)-c1ccc(Cl)cc1N(Cc1ccccc1)S2(=O)=O,x,x,x,x,16µM,u
COc1ccc(CN(C)C(C)C(=O)Nc2ccc(S(=O)(=O)N3CCCCC3)cc2)c(OC)c1 (stereo not given),u,n,n,u,u,u
Cc1ccccc1NS(=O)(=O)c1ccc(S(=O)(=O)N2CCCC2)cc1,x,n,n,n,u,n
Cc1ccccc1NC(=O)C(=O)Nc1ccccc1C,u,u,u,n,n,n
CCOC(=O)c1cccc(Nc2ncnc3ccccc23)c1,n,n,n[9.24 µM],n,13µM,u
SMILES,ELG1 repair inh,HT1080NT lethal,HT1080 IDH1KD tx,IL-1B inflam inh,DT40 TDP1 no CPT,TDP1 cell CPT
Cc1ccc(S(=O)(=O)Nc2ccc3c(c2)OCCO3)cc1,n,n,n,n,u,n
COc1ccc(NC(=O)Nc2cnccn2)c(OC)c1,n,n,n,n,n,n
COc1cccc(NC(=O)c2oc3ccccc3c2NC(=O)c2cc3ccccc3o2)c1,x,x,x,x,18µM,13µM
O=C(c1cc(Cl)c(=O)n(Cc2ccc(Cl)cc2)c1)N1CCOCC1,n,n,n,n,n,n
COc1ccc(N2CCc3c(C)nc4c(OC)cc(OC)cc4c32)c(OC)c1,u,u,u,-58,5.2µM,6.5µM
O=C(NC1CCCCC1)C(c1ccncc1)N(C(=O)c1csnn1)c1cccc(F)c1 (stereo not given),n,n,n,n,n,n
CCCCOc1ccc(C(=O)N(Cc2ccc(N(C)C)cc2)Cc2ccco2)cc1,x,x,x,x,13µM,u
CCOC(=S)SCC(=O)Nc1nccs1,n,n,u,-99,21µM,21µM
CCOC(=O)[C@]12CCCC=C1N(CCC1=CCCCC1)C(=O)[C@H](CC(=O)NCc1ccc(C)o1)C2,x,u,u,n,13µM,u
CN1CCN(C(=O)c2cc(=O)c3cc(Cl)cc(Cl)c3o2)CC1,n,n,n,n,n,n
C/C(=N\Nc1ccc(S(=O)(=O)N2CCCCC2)cn1)c1cccc(Br)c1,u,u,u,n,3.26µM,u
CCc1ccc(N2CC(c3nnc(NC(=O)c4ccco4)s3)CC2=O)cc1 (stereo not given),x,x,x,x,n,n
CCOC(=O)C1CCCN(C(=O)c2cccc(S(=O)(=O)N(C)c3c(C)n(C)n(-c4ccccc4)c3=O)c2)C1 (stereo not given),n,n,n,n,n,n
Cc1cc2c(cc1C)NC(c1c(C)n(C)n(-c3ccccc3)c1=O)C1=C(CC(C)(C)CC1=O)N2 (stereo not given),n,n,n,u,u,16µM
Cc1cc(=O)[nH]c(N/N=C/c2c(F)c(F)c(F)c(F)c2F)n1,n,n,n,-92,n,n
NC(=O)c1ccc(NC(=O)C2CCN(S(=O)(=O)Cc3ccccc3)CC2)cc1,x,x,x,x,n,n
O=C(NCCCN1CCN(Cc2ccccc2)CC1)C1CCN(c2nnc(-n3cccc3)s2)CC1,7.08µM,n,n,n,25.9µM,u
CN(Cc1ccccc1)c1nnc(N)s1,n,n,n,n,n,n
Cc1ccc2c(c1)nnn2C1CCN(CC(=O)Nc2ccccc2N2CCOCC2)CC1,u,u,u,-52.9,23.1µM,18.4µM
CCOC(=O)c1cc2c(=O)n3ccccc3nc2n(CCCOC)c1=NC(=O)c1c(-c2ccccc2Cl)noc1C,x,x,x,x,n,n
Cc1ccc(Cl)c(OCCCCN(C)Cc2ccccc2)c1,n,u,u,-57,u,u
O=C(CN1CCCC1)Nc1ccc(F)c(Cl)c1,n,n,n,n,n,n
